# Measured values from the supplement of paper PMC10338343.
# ± gives the standard deviation.
# Legend:
# [1] = test system: EfPiwi piRISC loaded with L1MC piRNA (26 nt); assay: pre-steady-state target cleavage rate (min^-1); auxiliary factor: none (no Gtsf1); guide: L1MC piRNA 5'p-UAACUAAAUACUAUGCAAGCUGUAGG; higher = faster piRNA-guided slicing of the target
# Method in brief: (§1)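 Cleave-'n-Seq: a transcribed, DNA-blocked target RNA library (0.1 nM) was mixed with 1 nM active affinity-purified piRISC carrying one synthetic guide, with or without 500 nM GTSF1 partner protein, in HEPES–potassium acetate buffer at 33 °C for 0–8 or 0–960 min. Uncleaved targets were sequenced and normalised to depth and to weakly complementary targets. Three trials were pooled, and k3 was capped at 0.0001 min^-1. The pre-steady-state cleavage rate came from a burst-and-steady-state fit.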
# [2] = test system: EfPiwi piRISC loaded with L1MC piRNA (26 nt); assay: pre-steady-state target cleavage rate (min^-1); auxiliary factor: 500 nM Ephydatia muelleri Gtsf1; guide: L1MC piRNA 5'p-UAACUAAAUACUAUGCAAGCUGUAGG; higher = faster piRNA-guided slicing of the target
# Method in brief: as §1
# [3] = test system: MILI (PIWIL2) piRISC loaded with L1MC piRNA (26 nt); assay: pre-steady-state target cleavage rate (min^-1); guide: L1MC piRNA 5'p-UAACUAAAUACUAUGCAAGCUGUAGG; MIWI and MILI are mouse PIWI proteins and EfPiwi is from a freshwater sponge; tags in brackets are library labels; higher = faster piRNA-guided slicing of the target
# Method in brief: as §1
# [4] = auxiliary factor: 500 nM mouse GTSF1
# [5] = auxiliary factor: none (no GTSF1)
Sequence,pre-steady-state target cleavage rate [1],pre-steady-state target cleavage rate [2],"pre-steady-state target cleavage rate [3, 4]","pre-steady-state target cleavage rate [3, 5]"
UCCUGGAUGUCGAACCAUAGUUUUAGUUA,< 0.0001,< 0.0001,–,–
UCCUGGAUCAGCUUGCAUAGCAUUUAGUUA,0.00546 ± 0.0038,0.00774 ± 0.0021,0.08 ± 0.012,0.00359 ± 0.0025
UCCUGGAACAGCUUGCAUAGUAUUAUGAAA,< 0.0001,0.00336 ± 0.0021,0.0563 ± 0.02,–
UCCUGGAUCAGCUUGCAUAGUACUUAGUUA,0.0113 ± 0.0052,0.0145 ± 0.0031,0.237 ± 0.018,0.00683 ± 0.0023
UCCUGGUUACAGCUUGCAUAGUAUUUAGUUA,0.00968 ± 0.0057,0.0881 ± 0.021,0.256 ± 0.025,0.03 ± 0.0078
UCCUGCUACAGCUUGCAUAUGUAUUUAGUUA,< 0.0001,0.00294 ± 0.0023,0.0123 ± 0.0069,–
UCCUGGAUGUCGAUGCAUAGUCAUUUAGUUA,< 0.0001,–,0.00452 ± 0.004,–
UCCUGGAUGUCGAACGUUAGUAUUUAGAUA,< 0.0001,< 0.0001,–,–
UCCUCCUACACCUUCCAUAGUAUUUAGUUA,< 0.0001,0.00329 ± 0.0018,0.0308 ± 0.014,–
UCCUCCUACAGGAUGCAUAGUAUUUUCAAA,< 0.0001,0.00259 ± 0.0025,0.0564 ± 0.017,–
UCCUGGAUGUCGAAGCAUAGUAUUUAGUUU [g2:g16:cont:t1U],< 0.0001,–,0.0307 ± 0.0082,0.00447 ± 0.0018
UCCUGGAUGAGCUUGCAUAGUAUGUAGUUA,0.00616 ± 0.0049,0.0135 ± 0.0044,0.162 ± 0.033,0.0043 ± 0.003
UCCUGGAUCAGGAAGCAUAGUAUUUAGAAA,< 0.0001,–,0.0247 ± 0.0063,–
UCCUGGAUGUCCUUGCAUAGUAAUUACUUA,< 0.0001,–,0.0143 ± 0.0067,–
UCCUCCUACAGCUUGCAUAGGAUUUAGUUA,0.00638 ± 0.0035,0.0113 ± 0.0028,0.0118 ± 0.0044,–
UCCUGGAUCAGCUUGCAUAGUAUCUUAGUUA,0.0132 ± 0.0071,0.0248 ± 0.0072,0.234 ± 0.021,0.00648 ± 0.0025
UCCUGGAUCAGCUUGCAUUGUAUAUAGUUA,< 0.0001,–,0.183 ± 0.018,0.00663 ± 0.0022
UCCUGGAUGUGCUUGCGUAGUAUUUAGUUA,0.00427 ± 0.0042,–,0.0451 ± 0.013,0.0145 ± 0.0037

Sequence,pre-steady-state target cleavage rate [1],pre-steady-state target cleavage rate [2],"pre-steady-state target cleavage rate [3, 4]","pre-steady-state target cleavage rate [3, 5]"
UCCUGGAUGUGCAUGCAUAGUAUUUACUUA,< 0.0001,–,0.065 ± 0.018,0.00616 ± 0.0026
UCCUCCUACAGCUUGCAUAGAAUUUUCAAA,< 0.0001,–,0.0466 ± 0.015,–
UCCUGGAUCAGCUUGCAUAGUAGUUAGUUA,0.0324 ± 0.012,0.0207 ± 0.0049,0.201 ± 0.016,0.00826 ± 0.0022
UCCUGCUAGAGCUUGCAUAGUAUUUAGAAA,< 0.0001,0.00419 ± 0.0022,0.205 ± 0.042,–
UCCUGGAUGUCGUUCAUAGUAUUUAGUUA,–,–,0.013 ± 0.0035,–
UCCUGCAUGAGCUUGCAUAGUAUUUAGAAA,< 0.0001,0.00569 ± 0.0021,0.157 ± 0.028,–
UCCUGGUGACAGCUUGCAUAGUAUUUAGUUA,0.0577 ± 0.023,0.0328 ± 0.01,0.507 ± 0.044,0.0285 ± 0.0085
UCCUGGAUCAGCUUGCAUAGUAGUUUAGUUA,0.011 ± 0.0045,0.0107 ± 0.0033,0.216 ± 0.02,0.00969 ± 0.0027
UCCUGCUACAGGUUGCAUAGUAUUUACAAA,< 0.0001,0.00244 ± 0.0017,0.0112 ± 0.0054,–
UCCUGGAACUCGUUGCAUAGUAUUUAGUUA,< 0.0001,0.00531 ± 0.0017,0.154 ± 0.018,0.00417 ± 0.0024
UCCUGGAUCAGCUUGCAUAGUAUAUAGUUA,0.0117 ± 0.0058,0.0716 ± 0.02,0.268 ± 0.017,0.00895 ± 0.0025
UCCUGGAAGAGCUUGCUUAGUAUUUAGUUA,0.00878 ± 0.005,0.0135 ± 0.0043,0.204 ± 0.016,0.0109 ± 0.0029
UCCUGGAUGUGCUUGCAUAGUAUCUUAGUUA,0.0107 ± 0.0064,–,0.135 ± 0.019,0.0069 ± 0.0028
UCCUGGAUGUCCAUGCAUAGUAUUUAGUAA,–,–,0.0373 ± 0.011,–
UCCUGGAUGUCCUUGCAUUGUAUUUAGUAA,–,–,0.0421 ± 0.015,–
UCCUGGAUCAGCUUGCAUAGUAUAAUGAAA,–,–,0.0691 ± 0.022,–
UCCUGGAUCACGAUGCAUAGUAUUUUCAAA,–,–,0.0499 ± 0.012,–
